Test systems include HCT-15 colon; HT29 colon; SNB-75 CNS; SNB-19 CNS; U251 CNS; PC-3 prostate; SK-MEL-5 melanoma; UACC-62 melanoma; LOX IMVI melanoma; SK-MEL-28 melanoma; SK-MEL-2 melanoma; EKVX NSCLC; UO-31 renal; TK-10 renal; ACHN renal; CAKI-1 renal; A498 renal; MOLT-4 leukemia; CCRF-CEM leukemia; SN12C renal.
What all share (test): NCI-60 one-dose screen, 48 h (100 = growth as untreated, 0 = no growth, -100 = all killed)
What all share (conditions): 10 µM

About 83,000 compounds went through this panel and 20% of them were active in at least one assay; those are over-represented in the sample as a whole.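 Negative percent growth values reflect cell death: -40 means 40% of the cells present at the start died, and -100 means all died.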 Values without a mark were called inactive. The source made the active and inactive calls. Rule for the calls: active = growth percent below 10; inactive = the rest.

As for `O=C(O)CCCCCCCCCCN1C(=O)/C(=C/c2cnc(-c3ccccc3)s2)SC1=S`, the growth with HCT-15 colon is 80.7%; with HT29 colon it was 126%; with SNB-75 CNS, 124%; in the assay with SNB-19 CNS, 100%; in the assay on U251 CNS it was 59.5%; in the assay with PC-3 prostate, 95%. Besides, the growth with SK-MEL-5 melanoma was 93.1%; in the assay with UACC-62 melanoma, 76.4%; in the assay on LOX IMVI melanoma, 32.1%; in the assay on SK-MEL-28 melanoma, 97.4%; in the assay on SK-MEL-2 melanoma, 93.2%; in the assay on EKVX NSCLC it was 52.8%. The growth was 77.5% with UO-31 renal; 150% in the assay on TK-10 renal; 70.3% with ACHN renal; 61.6% in the assay with CAKI-1 renal; 99.8% in the assay with A498 renal; 39.1% with MOLT-4 leukemia.
`O=c1cc(-c2ccccc2)oc2cc(OCCCCNCc3ccccc3)cc(O)c12`: the growth in the assay on HCT-15 colon is -86.1% (active); in the assay on HT29 colon, -55.4% (active); in the assay with SNB-75 CNS, 53.4%; in the assay on SNB-19 CNS, 67.2%; in the assay with U251 CNS, -64.7% (active); with PC-3 prostate, -8.47% (active). Further, the growth in the assay on SK-MEL-5 melanoma is -99.9% (active); in the assay on UACC-62 melanoma, -68.7% (active); with LOX IMVI melanoma, -99.9% (active); in the assay with SK-MEL-28 melanoma, -69.7% (active); in the assay with SK-MEL-2 melanoma, 53.1%; with EKVX NSCLC it was 25.1%. The growth is 37% in the assay on UO-31 renal; 78.9% in the assay on TK-10 renal; 59.9% in the assay with ACHN renal; 25.7% in the assay with CAKI-1 renal; 37.6% with A498 renal; 2.88% (active) in the assay with CCRF-CEM leukemia. For the same compound, in the assay with MOLT-4 leukemia, the growth was -0.919% (active).
With `COc1ccccc1[C@H]1C(C(=O)c2ccc(Cl)cc2)C2(N[C@@H]1c1ccccc1)C(=O)Nc1ccc(Cl)cc12` (stereo not given in full), the growth with HCT-15 colon was 7.83% (active); with HT29 colon, -3.95% (active); in the assay on SNB-75 CNS it was 40.9%; with SNB-19 CNS, 21.2%; in the assay on U251 CNS, 17%; with PC-3 prostate it was 13.3%. Moreover, the growth with SK-MEL-5 melanoma was -75.4% (active); in the assay on UACC-62 melanoma, -27.3% (active); in the assay with LOX IMVI melanoma it was -74.6% (active); with SK-MEL-28 melanoma, 35.1%; in the assay with SK-MEL-2 melanoma, -76.2% (active); in the assay with EKVX NSCLC, 8.9% (active). The growth was 6.99% (active) in the assay with UO-31 renal; 31.4% with TK-10 renal; 3.8% (active) in the assay with ACHN renal; 8.2% (active) in the assay with CAKI-1 renal; 13.1% in the assay with A498 renal; 5.19% (active) in the assay on CCRF-CEM leukemia. Further, the growth with MOLT-4 leukemia was -21.1% (active).
In the case of `C=C1CCC2C3(C)COC(c4c(F)cccc4F)OC3CCC2(C)C1CC(O)C1=CCOC1=O` (stereo not given), the growth with HCT-15 colon is 18.3%; in the assay on HT29 colon, 23%; with SNB-75 CNS it was 45.1%; in the assay on SNB-19 CNS, 86.2%; with U251 CNS it was 69.1%; in the assay with PC-3 prostate it was 41%. The growth in the assay on SK-MEL-5 melanoma is 68.2%; with UACC-62 melanoma, 79.7%; in the assay with SK-MEL-28 melanoma it was 62.3%; in the assay with SK-MEL-2 melanoma, 52.4%; in the assay on EKVX NSCLC, 85.7%; with SN12C renal, 34.9%. Moreover, the growth with UO-31 renal is 50%; in the assay with TK-10 renal, 105%; with ACHN renal it was 3.02% (active); in the assay on CAKI-1 renal, 72.5%; with A498 renal it was 134%; with CCRF-CEM leukemia, 17.7%. The growth in the assay with MOLT-4 leukemia was 53.7%.
In the case of `O=C(N/N=C/c1ccc(-c2cccc([N+](=O)[O-])c2)o1)c1[nH]c2ccc(Br)cc2c1-c1ccccc1`, the growth with HCT-15 colon was 0.278% (active); with HT29 colon it was -44.9% (active); in the assay on SNB-75 CNS, 83.1%; in the assay on SNB-19 CNS it was 32.9%; in the assay with U251 CNS, 9.05% (active); in the assay on PC-3 prostate, 18.8%. In addition, the growth is -20.7% (active) with SK-MEL-5 melanoma; 33% with UACC-62 melanoma; 7.19% (active) in the assay with LOX IMVI melanoma; 57.7% with SK-MEL-28 melanoma; 22.8% with SK-MEL-2 melanoma; 54.4% in the assay with EKVX NSCLC. For the same compound, the growth was 38.9% in the assay on UO-31 renal; 40.4% with TK-10 renal; 22.9% in the assay on ACHN renal; 21.4% in the assay on CAKI-1 renal; 77.9% in the assay on A498 renal; -2.99% (active) in the assay with CCRF-CEM leukemia. Further, in the assay on MOLT-4 leukemia, the growth is 4.53% (active).
Regarding `N#Cc1c(NC(=O)c2ccc(C(F)(F)F)cc2C(F)(F)F)sc2c1CCC(=O)C2`, the growth is -66% (active) in the assay on HCT-15 colon; -57% (active) with HT29 colon; 26.4% in the assay with SNB-75 CNS; 6.86% (active) in the assay on SNB-19 CNS; 8.82% (active) in the assay on U251 CNS; 2.66% (active) with PC-3 prostate. The growth in the assay on SK-MEL-5 melanoma is -97.6% (active); in the assay with UACC-62 melanoma, -89.5% (active); in the assay with LOX IMVI melanoma, -15.1% (active); in the assay with SK-MEL-28 melanoma, -86.2% (active); with SK-MEL-2 melanoma it was -38.2% (active); in the assay with EKVX NSCLC, -57.5% (active). For the same compound, the growth was -99.7% (active) with UO-31 renal; -27.8% (active) in the assay with TK-10 renal; -99.4% (active) in the assay with ACHN renal; -67.6% (active) in the assay on CAKI-1 renal; 28.6% in the assay with A498 renal; -30% (active) in the assay with CCRF-CEM leukemia. In the assay on MOLT-4 leukemia, the growth is -16% (active).
As to `O=c1cc(-c2ccccc2)oc2cc(OCCCNCc3ccccc3)cc(O)c12`, the growth in the assay with HCT-15 colon is -67.1% (active); in the assay on HT29 colon it was -59.7% (active); in the assay with SNB-75 CNS, 23.9%; in the assay on SNB-19 CNS it was 48.2%; with U251 CNS, -79.8% (active); in the assay with PC-3 prostate, -0.767% (active). The growth in the assay with SK-MEL-5 melanoma was -99.6% (active); with UACC-62 melanoma, -55.7% (active); in the assay on LOX IMVI melanoma, -97.8% (active); in the assay with SK-MEL-28 melanoma, -88.8% (active); with SK-MEL-2 melanoma, -81.4% (active); in the assay on EKVX NSCLC, 8.87% (active). Also, the growth with TK-10 renal is 37.3%; with ACHN renal, 3.03% (active); with CAKI-1 renal, -24% (active); with A498 renal, -14.5% (active); with CCRF-CEM leukemia, 10.1%; in the assay on MOLT-4 leukemia, -13% (active).
For the compound `Nc1nnc(-c2c[nH]c3ccc(F)cc23)c(-c2c[nH]c3ncccc23)n1`, the growth is 69.3% with HCT-15 colon; 59.5% in the assay with HT29 colon; 29.1% with SNB-75 CNS; 33.9% in the assay on SNB-19 CNS; 37.6% with U251 CNS; 67.5% in the assay on PC-3 prostate. Further, the growth in the assay with SK-MEL-5 melanoma is 63.7%; with UACC-62 melanoma, 51.7%; in the assay with SK-MEL-28 melanoma, 71.3%; in the assay on SK-MEL-2 melanoma, 93.7%; in the assay on EKVX NSCLC it was 65.1%; in the assay with SN12C renal, 46.9%. Further, the growth with UO-31 renal was 37.9%; with TK-10 renal it was 82.9%; in the assay on ACHN renal, 51.6%; with CAKI-1 renal, 33.9%; in the assay with A498 renal, 104%; in the assay on CCRF-CEM leukemia, 61.6%. Moreover, the growth with MOLT-4 leukemia is 48.8%.

The values above are taken from PubChem BioAssay (NCI).
